Molecules are shown by their SMILES. Hit rate of the full screen: of about 320,000 compounds, about 2,100 (0.66%) were called active. Inconclusive results (about 53%) are left out. Calls follow the shape of the dose curve; as a rule, active = well fitted inhibition curve with a large enough effect in the signal ratio, with a control signal flat (not every such curve was filed as active); inconclusive = small, poorly fitted or top-dose-only effect, or effect the other way, or a change in a side signal; inactive = flat fitted curve, though single readings scatter; the % refers to the signal ratio. Many of the other results were omitted from the sample, so actives are more common in it than they were.

The source of these data is PubChem BioAssay AID2685 (National Center for Advancing Translational Sciences (NCATS), 2010).
Potency is read from the fitted curve at half-maximal effect.

The nature of the assay: qHTS Assay for Lipid Storage Modulators in Drosophila S3 Cells.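 As to cell number change: cells counted by Cell Tracker Red CMTPX staining in the red channel.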 To be noted: BODIPY lipid droplet fluorescence, 18-24 h, cells fed with added oleic acid; cell number change: measured here: cell count max response; series mostly up to 46.1 µM. A digest of the protocol: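 Drosophila S3 cells got compounds at several concentrations plus oleic acid (400 uM solution). Laser-scanning cytometry with 488 nm excitation read lipid droplets at 500-530 nm and cells at 575-640 nm. Percent activity was relative to 20 uM Triacsin C.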
In general terms: qHTS replaces the single test concentration by a dilution series.
Regarding `Cc1ccc(S(=O)(=O)n2nc(OC(=O)c3c(F)cccc3Cl)cc2N)cc1`, the Potency result was “inactive” and the cell number change turned out to be 5.65%. For `CCOc1ccc(CNC(=O)C(C)n2nc(C)c3c(C)n(-c4ccccc4)nc3c2=O)cc1` (centres undefined), the Potency entry was “inactive”.

On to `NNC(=O)COc1ccc2oc3c(c2c1)CCCC3`, for which the Potency entry is “inactive” and the cell number change was 10.5%. `COC(=O)c1c(NC(=O)CN2C(=O)NC3(CCCCC3C)C2=O)sc2c1CCC2` (centres undefined): the Potency was 1.84 µM (active) and the cell number change turned out to be 2.22%. For `Cc1cc(NC(=O)c2ocnc2C)no1`, in that order: “inactive” and -15.2%.

In the case of `CC(C)(C)c1ccc(Cn2nnc3c(=O)[nH]c(C4CCN(C(=O)c5ccco5)CC4)nc32)cc1`, the Potency is 20.6 µM (active) and the cell number change was -8.06%. Consider `COC(=O)c1sc(=S)n(-c2ccccc2)c1N`, for which the Potency was 11.6 µM (active).

In the case of `CCc1nc2ccc(C(=O)NCc3ccc(C)o3)cc2nc1CC`, the Potency entry is “inactive” and the cell number change was -3.07%. As for `Cc1nn(CC(=O)Nc2ccc(Cl)c(S(=O)(=O)N(C)C)c2)c(C)c1[N+](=O)[O-]`, the Potency is 0.58 µM (active) and the cell number change came to -5.49%.

As for `O=C(CN1CCCCCC1)Nc1ccc([N+](=O)[O-])cc1Cl`, the Potency result was “inactive” and the cell number change was -17.1%.

Consider `Cc1ccc2[nH]c3c(c2c1)CCN1C(=O)OC(C)(C)C31C` (centres undefined), for which the Potency result is “inactive” and the cell number change is -17.1%. For `O=C(CCN1C(=O)/C(=C/c2cccs2)SC1=S)Nc1ccccc1O`, in that order: 3.66 µM (active) and 13.5%. For `Cc1cc(F)c(F)c(C(=O)N2CCC(C)CC2)c1Cl`, in that order: “inactive” and 0.433%. As for `Cc1ccc(N=Nc2ccc(O)c3ncccc23)cc1`, the Potency result is “inactive” and the cell number change was -11.6%. For the molecule `O=C(NC1CC1)c1cc(-c2ccccn2)nc2ccccc12`, the Potency result is “inactive” and the cell number change turned out to be -1.09%. Consider `COC(=O)[C@H](CCSC)NC(=O)NCc1ccccc1F`, for which the Potency entry was “inactive” and the cell number change is -14.5%.

Regarding `CC(C)(C)C1CCC2(CC1)SCC(=O)N2c1ccccc1` (centres undefined), the Potency result is “inactive” and the cell number change was -2.85%.

In the case of `CC1=C(C(=O)Nc2ccc(C)cc2)C(c2ccc(N(C)C)cc2)NC(=O)N1` (centres undefined), the Potency result is “inactive” and the cell number change is -1.82%. For `CCS(=O)(=O)N1CCN(C(=O)c2cccc3ccccc23)CC1` the same measures were “inactive” and 17.9%.

For `Cc1ccc2ncnc(Nc3cccc([N+](=O)[O-])c3)c2c1`, the Potency was 8.2 µM (active) and the cell number change was 12.6%.

For `O=C(CSCc1ccc(F)cc1)Nc1ccc(F)cc1`, the Potency result is “inactive” and the cell number change came to 14.6%.

With `Cc1nc2cc(C(=O)OCC(=O)Nc3cccc(Cl)c3)ccc2n1-c1ccccc1`, the Potency entry is “inactive” and the cell number change is 16.2%. Take `Cc1ccc(-c2cc(-c3ccccc3)c(C#N)c(Br)n2)cc1`: the Potency result was “inactive” and the cell number change stood at -11.3%. For `CCOC(=O)c1c(NC(=O)CN2C(=O)NC3(CCCCC3C)C2=O)sc(C)c1C` (centres undefined) the same measures were “inactive” and -4.46%.

For `CC(C)(C)c1ccc(/C=N/NC(=O)c2ccccn2)cc1`, the Potency result was “inactive” and the cell number change came to 6.33%. In the case of `O=C(NCCC1CCCCN1S(=O)(=O)c1ccccc1)C(=O)NC1CCCC1` (centres undefined), the Potency entry is “inactive” and the cell number change amounted to -1.87%. For `CCN1CCN(C(c2cccnc2)c2c(NC(=O)c3ccco3)sc(C)c2C)CC1` (centres undefined) the same measures were 8.2 µM (active) and -4.13%.

With `O=C(CN1CCCCCC1)N1c2ccccc2C=Cc2ccccc21`, the Potency was 23.1 µM (active) and the cell number change turned out to be -1.69%. For `COc1ccccc1/C=N/OC(=O)c1ccc(F)cc1`, in that order: “inactive” and 3.91%.

For `CCOC(=O)N1CCN(S(=O)(=O)c2ccc(Cl)cc2)CC1`, the Potency entry is “inactive” and the cell number change was 24.3%. For `Cc1cc(/C=C2\SC(=O)N(CC(=O)Nc3ccccc3F)C2=O)c(C)n1C` the same measures were “inactive” and 1.47%. For `CC(=O)Nc1ccc(S(=O)(=O)Nc2c(NC3CCCCC3)c3ccccc3oc2=O)cc1` the same measures were “inactive” and -18%. For `CC(C)OCCCNC(=O)C(NC(=O)c1ccc(Cl)cc1)C(C)C` (centres undefined), the Potency entry is “inactive” and the cell number change stood at 4.94%. Consider `Cc1cc(Nc2ccc(Br)cc2)nc(-c2ccccc2O)n1`, for which the Potency is 1.16 µM (active) and the cell number change turned out to be 5.51%. On to `CCn1c(COc2ccccc2C(N)=O)nc2ccccc21`, for which the Potency result is “inactive” and the cell number change was -13.5%. For `CC(C)(C)NC(=O)COC(=O)c1ccc2c(c1)C(=O)N(Cc1ccco1)C2=O` the same measures were “inactive” and -13.3%. For `COC(=O)[C@@H](NC(=O)NCc1cccc(OC)c1)C(C)C`, in that order: “inactive” and -13.3%. `CC(=O)N1c2ccc(S(=O)(=O)N3CCCC3)cc2CC1C(=O)NCc1ccc(N(C)C)cc1` (centres undefined): the Potency entry was “inactive” and the cell number change was 12.7%. For `O=C(Nc1ccc(Cl)cc1)Nn1cnnc1` the same measures were “inactive” and 8.74%. Regarding `CCCCOC(=O)Nc1nnc(COc2ccccc2)s1`, the Potency result was “inactive” and the cell number change turned out to be -19.4%. For `CCOC(=O)C1=C(COC(=O)Cc2ccc(Cl)cc2)NC(=O)NC1C` (centres undefined), in that order: “inactive” and 5.22%. For `Cc1ccnc2nc(C(=O)Nc3nc(-c4ccccn4)cs3)nn12` the same measures were 1.64 µM (active) and -16%. For `CCOc1ccc(NC(=O)CN(C)C(=O)c2ccc(COc3ccccc3)o2)cc1OCC`, in that order: “inactive” and 24.1%. As to `O=c1oc(-c2ccccc2Br)nc2ccccc12`, the Potency entry was “inactive” and the cell number change came to -5.52%. For `CCOc1ccccc1NC(=O)CSc1nnc(CCC(=O)Nc2ccccc2F)n1C` the same measures were “inactive” and -0.293%. As for `CCOC(=O)c1sc(NC(=O)CSc2n[nH]c(-c3ccccc3)n2)c(C#N)c1C`, the Potency entry is “inactive”.
